# Experimental data published in ChEMBL document CHEMBL5308504, “Tm Shift (DSF) assay results for EUbOPEN Chemogenomics Library” (2023).
# Tests used:
# Conditions in all cases: Compound concentration 20.0 uM, Protein concentration 2.0 uM, Result type QC Liability
# [1] = biological target: Tyrosine-protein kinase ABL1 (Homo sapiens) (UniProt P00519)
# [2] = biological target: Cyclin-dependent kinase 2 (Homo sapiens) (UniProt P24941)
# [3] = biological target: Casein kinase I isoform delta (Homo sapiens) (UniProt P48730)
# [4] = biological target: Glycogen synthase kinase-3 beta (Homo sapiens) (UniProt P49841)
# [5] = biological target: Mitogen-activated protein kinase 1 (Homo sapiens) (UniProt P28482)
# [6] = biological target: T1, Aurora kinase A (Homo sapiens) (UniProt O14965)
# T1 sequence (whole entry): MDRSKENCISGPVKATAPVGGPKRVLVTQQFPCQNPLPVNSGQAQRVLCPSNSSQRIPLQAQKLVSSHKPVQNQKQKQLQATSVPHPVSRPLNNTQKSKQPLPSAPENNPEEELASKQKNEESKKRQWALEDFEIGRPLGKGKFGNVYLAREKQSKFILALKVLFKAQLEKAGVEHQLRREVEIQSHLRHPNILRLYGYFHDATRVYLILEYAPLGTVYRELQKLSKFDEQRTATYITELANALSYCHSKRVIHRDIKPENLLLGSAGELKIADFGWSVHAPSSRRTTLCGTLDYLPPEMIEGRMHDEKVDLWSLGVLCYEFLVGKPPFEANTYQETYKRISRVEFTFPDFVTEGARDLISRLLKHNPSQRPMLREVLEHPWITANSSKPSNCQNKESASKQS
# Sequence of Tyrosine-protein kinase ABL1 (Homo sapiens) (P00519 whole entry): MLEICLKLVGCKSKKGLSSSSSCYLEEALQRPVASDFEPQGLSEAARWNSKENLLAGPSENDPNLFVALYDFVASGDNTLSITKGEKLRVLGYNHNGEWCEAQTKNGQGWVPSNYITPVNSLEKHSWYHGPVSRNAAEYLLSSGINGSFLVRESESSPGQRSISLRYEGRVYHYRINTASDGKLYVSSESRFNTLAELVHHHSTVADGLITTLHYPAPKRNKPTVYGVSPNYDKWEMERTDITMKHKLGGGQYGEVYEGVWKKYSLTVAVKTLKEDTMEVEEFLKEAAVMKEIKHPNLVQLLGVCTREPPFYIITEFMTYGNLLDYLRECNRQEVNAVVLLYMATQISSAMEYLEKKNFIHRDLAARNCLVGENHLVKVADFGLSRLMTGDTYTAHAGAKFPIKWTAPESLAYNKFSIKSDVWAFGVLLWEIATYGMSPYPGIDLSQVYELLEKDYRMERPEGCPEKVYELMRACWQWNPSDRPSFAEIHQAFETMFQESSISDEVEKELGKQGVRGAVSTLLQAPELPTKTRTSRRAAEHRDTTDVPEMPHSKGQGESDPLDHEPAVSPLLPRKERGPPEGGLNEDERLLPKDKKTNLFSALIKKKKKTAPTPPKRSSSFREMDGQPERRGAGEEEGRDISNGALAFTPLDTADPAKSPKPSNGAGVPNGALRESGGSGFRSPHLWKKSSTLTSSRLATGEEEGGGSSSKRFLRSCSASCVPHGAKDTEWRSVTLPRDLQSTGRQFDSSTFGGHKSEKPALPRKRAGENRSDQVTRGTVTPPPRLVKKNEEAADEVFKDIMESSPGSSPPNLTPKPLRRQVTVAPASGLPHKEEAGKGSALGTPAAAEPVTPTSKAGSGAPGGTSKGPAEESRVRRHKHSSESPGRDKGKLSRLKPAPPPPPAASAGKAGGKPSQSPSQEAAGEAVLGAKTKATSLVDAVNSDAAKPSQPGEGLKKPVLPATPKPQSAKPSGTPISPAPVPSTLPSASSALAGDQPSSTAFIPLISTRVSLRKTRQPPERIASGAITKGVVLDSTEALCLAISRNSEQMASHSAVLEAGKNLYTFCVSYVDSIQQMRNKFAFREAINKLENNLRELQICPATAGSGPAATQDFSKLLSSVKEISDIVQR
# Sequence of Casein kinase I isoform delta (Homo sapiens) (P48730 whole entry, looked up, canonical isoform): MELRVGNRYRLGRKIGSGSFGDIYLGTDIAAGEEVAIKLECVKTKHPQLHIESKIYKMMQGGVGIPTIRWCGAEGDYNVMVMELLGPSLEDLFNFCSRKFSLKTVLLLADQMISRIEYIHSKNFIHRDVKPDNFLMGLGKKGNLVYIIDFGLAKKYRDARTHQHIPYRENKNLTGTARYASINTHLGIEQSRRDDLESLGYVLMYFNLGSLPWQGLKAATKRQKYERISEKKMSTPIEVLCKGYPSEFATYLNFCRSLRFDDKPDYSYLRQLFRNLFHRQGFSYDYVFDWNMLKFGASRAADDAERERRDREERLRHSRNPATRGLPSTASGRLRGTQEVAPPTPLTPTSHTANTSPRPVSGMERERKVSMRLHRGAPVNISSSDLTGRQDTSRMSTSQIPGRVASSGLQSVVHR
# Sequence of Mitogen-activated protein kinase 1 (Homo sapiens) (P28482 whole entry): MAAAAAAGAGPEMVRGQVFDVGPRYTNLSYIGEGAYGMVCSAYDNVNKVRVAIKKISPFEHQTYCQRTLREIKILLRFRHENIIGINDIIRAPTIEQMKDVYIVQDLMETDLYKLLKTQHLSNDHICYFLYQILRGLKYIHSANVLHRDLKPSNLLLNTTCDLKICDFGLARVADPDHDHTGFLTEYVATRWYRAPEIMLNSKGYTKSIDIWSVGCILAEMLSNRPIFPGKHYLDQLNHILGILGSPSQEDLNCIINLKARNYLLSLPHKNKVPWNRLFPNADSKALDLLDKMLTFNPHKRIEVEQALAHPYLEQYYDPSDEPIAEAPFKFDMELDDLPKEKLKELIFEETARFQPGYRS
# Sequence of Glycogen synthase kinase-3 beta (Homo sapiens) (P49841 whole entry, looked up): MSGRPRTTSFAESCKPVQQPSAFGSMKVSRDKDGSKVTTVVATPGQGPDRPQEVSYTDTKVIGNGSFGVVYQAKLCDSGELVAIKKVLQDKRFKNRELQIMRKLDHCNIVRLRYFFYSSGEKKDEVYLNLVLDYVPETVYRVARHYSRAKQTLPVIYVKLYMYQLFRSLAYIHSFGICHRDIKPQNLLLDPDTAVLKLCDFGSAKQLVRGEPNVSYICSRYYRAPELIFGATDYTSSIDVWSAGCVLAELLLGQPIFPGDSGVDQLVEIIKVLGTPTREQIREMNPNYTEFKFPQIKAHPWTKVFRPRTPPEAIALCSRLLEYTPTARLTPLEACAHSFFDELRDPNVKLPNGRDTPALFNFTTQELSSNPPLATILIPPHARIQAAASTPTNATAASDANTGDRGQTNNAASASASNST
structure (smiles),measurement,setting,value
COc1c(OCCCN2CCOCC2)ccc2c1N=C(NC(=O)c1cnc(N)nc1)N1CCN=C21,ΔTm,[1],0.09 °C
same,ΔTm,[2],0.39 °C
same,ΔTm,[3],0.2 °C
same,ΔTm,[4],-1.01 °C
same,ΔTm,[5],0.14 °C
same,ΔTm,[6],-0.67 °C
Cn1cc(-n2cnc3c(NCc4nc5cc(Cl)c(Cl)cc5[nH]4)nc(N4CCOCC4)nc32)cn1,ΔTm,[1],-0.15 °C
same,ΔTm,[2],0.06 °C
same,ΔTm,[3],-0.03 °C
same,ΔTm,[4],2.12 °C
same,ΔTm,[5],-0.02 °C
same,ΔTm,[6],0.53 °C
O=C(O)CCn1c2c(c3ccccc31)C[C@H](NS(=O)(=O)c1ccc(F)cc1)CC2,ΔTm,[1],1.15 °C
same,ΔTm,[2],1.26 °C
same,ΔTm,[3],0.09 °C
same,ΔTm,[4],0.24 °C
same,ΔTm,[5],0.28 °C
same,ΔTm,[6],-0.02 °C
Clc1ccc(-c2nc3sccn3c2/C=N/OCc2ccc(Cl)c(Cl)c2)cc1,ΔTm,[1],-0.76 °C
same,ΔTm,[2],-0.94 °C
same,ΔTm,[3],-2.09 °C
same,ΔTm,[4],-0.83 °C
same,ΔTm,[5],-0.15 °C
same,ΔTm,[6],-1.05 °C
NCCCc1c(C(=O)O)[nH]c2ccc(C(=O)Nc3ccccc3)cc12,ΔTm,[1],0.08 °C
same,ΔTm,[2],0.25 °C
same,ΔTm,[3],0.53 °C
same,ΔTm,[4],-0.39 °C
same,ΔTm,[5],0.25 °C
same,ΔTm,[6],-1.5 °C
COC[C@@H](C)N[C@H]1CC[C@H](Nc2cc(-c3cccc(NCC4(C#N)CCOCC4)n3)c(Cl)cn2)CC1,ΔTm,[1],0.33 °C
same,ΔTm,[2],-1.43 °C
same,ΔTm,[3],0.03 °C
same,ΔTm,[4],-0.08 °C
same,ΔTm,[5],0.43 °C
same,ΔTm,[6],0.38 °C
COc1cc(-c2nn([C@H]3CC[C@H](N4CCN(C(C)=O)CC4)CC3)c3ncnc(N)c23)ccc1NC(=O)c1cc2ccccc2n1C,ΔTm,[1],14.2 °C
same,ΔTm,[2],1.13 °C
same,ΔTm,[3],21 °C
same,ΔTm,[4],0 °C
same,ΔTm,[5],3.54 °C
same,ΔTm,[6],8.28 °C
Cc1cnc(-c2cnc(NCCNc3ccc(C#N)cn3)nc2-c2ccc(Cl)cc2Cl)[nH]1,ΔTm,[1],0.86 °C
same,ΔTm,[2],1.98 °C
same,ΔTm,[3],1.3 °C
same,ΔTm,[4],14.6 °C
same,ΔTm,[5],1.17 °C
same,ΔTm,[6],2.09 °C
O=C1Nc2nc(-c3c(O)cccc3OCC3CC3)cc([C@@H]3CCCNC3)c2CO1,ΔTm,[1],0.61 °C
same,ΔTm,[2],2.37 °C
same,ΔTm,[3],2.04 °C
same,ΔTm,[4],1.54 °C
same,ΔTm,[5],1.1 °C
same,ΔTm,[6],-0.03 °C
Cc1ccc(-c2cn3nc(C(=O)NC4(c5ccc(F)cc5)CN(C)C4)c(C(C)C)c3c(=O)[nH]2)cc1C,ΔTm,[1],-0.12 °C
same,ΔTm,[2],0.03 °C
same,ΔTm,[3],0.69 °C
same,ΔTm,[4],-0.83 °C
same,ΔTm,[5],0.08 °C
same,ΔTm,[6],0.49 °C
COc1cc(C(=O)O)ncc1C#Cc1ccccc1NS(=O)(=O)c1cccc2c(N(C)C)ccnc12,ΔTm,[1],0.14 °C
same,ΔTm,[2],-0.3 °C
same,ΔTm,[3],0.08 °C
same,ΔTm,[4],-0.76 °C
same,ΔTm,[5],0.42 °C
same,ΔTm,[6],0.72 °C
Cc1ccc(NC(=O)c2ccc(CN3CC[C@H](N(C)C)C3)c(C(F)(F)F)c2)cc1Nc1nccc(-c2cncnc2)n1,ΔTm,[1],17.6 °C
same,ΔTm,[2],0.7 °C
same,ΔTm,[3],0.73 °C
same,ΔTm,[4],0.08 °C
same,ΔTm,[5],0.9 °C
same,ΔTm,[6],0.26 °C
C/C=C1\C(=O)CC2C3CCC4=CC(=O)CC[C@]4(C)C3CC[C@]12C (stereo partly specified),ΔTm,[1],0.07 °C
same,ΔTm,[2],-0.3 °C
same,ΔTm,[3],0.63 °C
same,ΔTm,[4],-1.05 °C
same,ΔTm,[5],0.47 °C
same,ΔTm,[6],-1.78 °C
CC(C)(C)c1cnc(CSc2cnc(NC(=O)C3CCN(CC(=O)NCCOCCOCCOCCNc4cccc5c4C(=O)N(C4CCC(=O)NC4=O)C5=O)CC3)s2)o1 (stereo unspecified),ΔTm,[1],-2.84 °C
same,ΔTm,[2],9.12 °C
same,ΔTm,[3],0 °C
same,ΔTm,[4],10.8 °C
same,ΔTm,[5],0.99 °C
same,ΔTm,[6],7.5 °C
C[C@@H]1CCNC(=O)c2cc3ccc(C(=O)Nc4nc5ccccc5n4CCCN(C)C)cc3n21,ΔTm,[1],1.4 °C
same,ΔTm,[2],0.73 °C
same,ΔTm,[3],2.87 °C
same,ΔTm,[4],0.5 °C
same,ΔTm,[5],0.36 °C
same,ΔTm,[6],3.79 °C
CN1CCN(c2ccc(/C=C(\C#N)c3ccccc3Br)cc2)CC1,ΔTm,[1],-0.04 °C
same,ΔTm,[2],0.19 °C
same,ΔTm,[3],0.85 °C
same,ΔTm,[4],-0.47 °C
same,ΔTm,[5],0.11 °C
same,ΔTm,[6],-1.83 °C
CN1CCN(c2ccc(-n3cc(-c4ccncc4OCC4CCNCC4)cn3)cc2)CC1,ΔTm,[1],1.5 °C
same,ΔTm,[2],1.21 °C
same,ΔTm,[3],1.48 °C
same,ΔTm,[4],-0.06 °C
same,ΔTm,[5],0.53 °C
same,ΔTm,[6],-0.52 °C
CN1CCN(c2ccc(Nc3ncc4cc5n(c4n3)C3(CCCCC3)CNC5=O)nc2)CC1,ΔTm,[1],0.17 °C
same,ΔTm,[2],0 °C
same,ΔTm,[3],-0.03 °C
same,ΔTm,[4],0.02 °C
same,ΔTm,[5],0.18 °C
same,ΔTm,[6],0.38 °C
CC1(C)CCN(C(=O)C2CN(c3c4c(nc5ccnn35)CCNCC4)C2)C1,ΔTm,[1],-0.37 °C
same,ΔTm,[2],0.71 °C
same,ΔTm,[3],0.26 °C
same,ΔTm,[4],-0.71 °C
same,ΔTm,[5],0.08 °C
same,ΔTm,[6],-0.02 °C
COc1cnccc1Nc1nc(-c2nn(Cc3c(F)cc(OCCO)cc3F)c3ccccc23)ncc1OC,ΔTm,[1],-0.43 °C
same,ΔTm,[2],-0.62 °C
same,ΔTm,[3],-2.9 °C
same,ΔTm,[4],-5.93 °C
same,ΔTm,[5],-0.07 °C
same,ΔTm,[6],-1.95 °C
C[C@H](CCC(=O)O)[C@H]1CC[C@H]2[C@@H]3CC[C@@H]4C[C@H](O)CC[C@]4(C)[C@H]3C[C@H](O)[C@]12C,ΔTm,[1],-0.07 °C
same,ΔTm,[2],0.15 °C
same,ΔTm,[3],0.54 °C
same,ΔTm,[4],-0.7 °C
same,ΔTm,[5],0.2 °C
same,ΔTm,[6],-0.62 °C
Cc1cccc(-c2nn3c(c2-c2ccnc4ccc(C(N)=O)cc24)CCC3)n1,ΔTm,[1],1.72 °C
same,ΔTm,[2],0.75 °C
same,ΔTm,[3],3.53 °C
same,ΔTm,[4],3.04 °C
same,ΔTm,[5],0.51 °C
same,ΔTm,[6],-0.95 °C
Cn1c(C(=O)N[C@@H](CO)c2ccc(C(=O)O)cc2)cc2cc(Cl)ccc21,ΔTm,[1],-0.2 °C
same,ΔTm,[2],0.54 °C
same,ΔTm,[3],0.58 °C
same,ΔTm,[4],0.38 °C
same,ΔTm,[5],-0.04 °C
same,ΔTm,[6],0.34 °C
CCC(=O)N[C@H]1CC[C@@H](C(=O)N(C)c2ccc(-c3nc4ccccc4o3)cc2)C1,ΔTm,[1],0.73 °C
same,ΔTm,[2],0.83 °C
same,ΔTm,[3],0.61 °C
same,ΔTm,[4],-0.48 °C
same,ΔTm,[5],0.13 °C
same,ΔTm,[6],0.03 °C
COc1cc(-c2cncc(-c3cnn(C4CCNCC4)c3)c2)cc(OC)c1OC,ΔTm,[1],4.87 °C
same,ΔTm,[2],0.28 °C
same,ΔTm,[3],0.76 °C
same,ΔTm,[4],-0.71 °C
same,ΔTm,[5],0.5 °C
same,ΔTm,[6],-0.25 °C
CN[C@@H](C)C(=O)N[C@H]1CN(C(=O)CC(C)C)CC[C@H]2CC[C@@H](C(=O)NC(c3ccccc3)c3ccccc3)N2C1=O,ΔTm,[1],-0.01 °C
same,ΔTm,[2],0.45 °C
same,ΔTm,[3],0.05 °C
same,ΔTm,[4],-0.59 °C
same,ΔTm,[5],0.19 °C
same,ΔTm,[6],0.17 °C
